# Test results published in ChEMBL document CHEMBL1961873, “Compounds: GSK PKIS; Assays: Nanosyn kinase panel” (2012).
# Biological target: Tyrosine-protein kinase FRK (Homo sapiens) (UniProt P42685);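 also: reported percent inhibition is a mean value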
# Details: at 1 µM
# Sequence of Tyrosine-protein kinase FRK (Homo sapiens) (P42685 whole entry): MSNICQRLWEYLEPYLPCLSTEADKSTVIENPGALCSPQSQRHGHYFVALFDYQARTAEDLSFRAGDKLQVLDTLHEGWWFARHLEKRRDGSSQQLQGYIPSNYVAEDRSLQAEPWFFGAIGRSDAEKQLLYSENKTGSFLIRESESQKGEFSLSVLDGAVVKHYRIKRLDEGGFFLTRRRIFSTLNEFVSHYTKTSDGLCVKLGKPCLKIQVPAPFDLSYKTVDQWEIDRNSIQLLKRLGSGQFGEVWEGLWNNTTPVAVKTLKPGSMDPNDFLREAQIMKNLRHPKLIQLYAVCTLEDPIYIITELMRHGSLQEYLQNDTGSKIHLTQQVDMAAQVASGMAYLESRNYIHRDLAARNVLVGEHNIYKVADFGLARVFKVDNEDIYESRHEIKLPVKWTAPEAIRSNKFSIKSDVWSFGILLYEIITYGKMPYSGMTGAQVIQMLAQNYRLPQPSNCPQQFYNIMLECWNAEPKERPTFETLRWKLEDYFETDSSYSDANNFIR
row,SMILES,inhibition
1,[O-][S+]1CCN(Cc2ccc(-c3ccc4ncnc(Nc5ccc(OCc6ccccc6)c(Cl)c5)c4c3)o2)CC1,1.48%
2,C[C@@H](Oc1cc(-n2cnc3ccc(OC[C@@H](O)CO)cc32)sc1C(N)=O)c1ccccc1Cl,2.17%
3,OCc1ccc(-c2nc(-c3ccccn3)c(-c3ccc4c(c3)OCO4)[nH]2)cc1,2.05%
4,NS(=O)(=O)c1ccc(Nc2cc(-c3cccc(O)c3)n[nH]2)cc1,2.04%
5,Nc1ccc(C#Cc2cncnc2Nc2ccc(OCc3cccc(F)c3)c(Cl)c2)cc1,1.06%
6,Cc1ccc(Nc2ccnc(Nc3cccc(C(N)=O)c3)n2)cc1O,87.6%
7,CCCN1CCCC(c2ccc(Nc3nc(Nc4cc(F)ccc4C(N)=O)c4cc[nH]c4n3)c(OC)c2)C1 (stereo unspecified),20.5%
8,N#Cc1cccc(Nc2nccc(-c3cnn4ncccc34)n2)c1,16%
9,COc1cc(Nc2nccc(-c3cnn4ncccc34)n2)cc(OC)c1,5.05%
10,CS(=O)(=O)CCNCc1nc(-c2ccc3ncnc(Nc4ccc(OCc5cccc(C(F)(F)F)c5)cc4)c3c2)cs1,0.38%
11,Cc1ccc(O)cc1Nc1ccnc2ccc(S(C)(=O)=O)cc12,95.7%
12,Cc1nc(-c2ccccc2)n2nc(NCCCN3CCOCC3)ncc12,2.61%
13,COc1cccc(-n2ncc3c(N/N=C/c4ccc(S(C)(=O)=O)cc4)ncnc32)c1,3.05%
14,NC(=O)c1sc(-n2cnc3ccccc32)cc1OCc1ccccc1Br,3.29%
15,CS(=O)(=O)Nc1cccc(-c2ccc3c(NC(=O)C4CC4)n[nH]c3c2)c1,0.42%
16,COc1cccc(-n2ncc3c(N/N=C/c4ccc(C)cc4)ncnc32)c1,5.6%
17,NS(=O)(=O)c1cccc(Nc2cc(-c3ccc(F)cc3)n[nH]2)c1,2.07%

row,SMILES,inhibition
1,COC(=O)c1ccc2c(c1)C(=Cc1cc(Br)c(O)c(Br)c1)C(=O)N2,7.02%
2,CCS(=O)(=O)c1ccc(OC)c(Nc2nccc(N(C)c3ccc4c(C)n[nH]c4c3)n2)c1,70.2%
3,O=S(=O)(CCOCc1ccc(-c2ccc3ncnc(Nc4ccc(OCc5cccc(F)c5)c(Cl)c4)c3c2)o1)c1ccccc1,0.79%
4,Cc1cc(-c2ccccn2)cc(C)c1/C=C/c1cncc(-c2nn[nH]n2)c1,4.57%
5,CN(C)C(=O)O[C@@H]1CN[C@@H](C#Cc2cc3ncnc(Nc4ccc(OCc5cccc(F)c5)c(Cl)c4)c3s2)C1,2.18%
6,Oc1cccc(-c2nc(-c3ccccc3)[nH]c2-c2ccncc2)c1,16.5%
7,CN1CCN(C(=O)c2ccc(NC(=O)Nc3ccc(N(C)c4ccnc(Nc5ccc(CS(C)(=O)=O)cc5)n4)cc3)cc2)CC1,4.04%
8,COc1cc(/C=N/Nc2ncnc3c2cnn3C(C)C)ccc1O,1.87%
9,FC(F)(F)c1ccc(-c2nn3ncccc3c2-c2ccnc(Nc3ccc4c(c3)OCCO4)n2)cc1,2.35%
10,Nc1nccc(-c2c(-c3ccc(F)cc3)ncn2CCCN2CCOCC2)n1,1.08%
11,Cc1ccc(C(=O)NC2CC2)cc1-c1ccc2[nH]ncc2c1,-4.36%
12,COc1cc2ncn(-c3cc(OCc4ccccc4S(C)(=O)=O)c(C#N)s3)c2cc1OC,4.36%
13,COc1ccc2ncnc(Nc3ccc(OCc4ccccc4)cc3)c2c1,0.42%
14,COC(=O)Nc1nc2cc(Oc3ccc(NC(=O)Nc4cccc(Br)c4)cc3)ccc2[nH]1,1.12%
15,Cc1ccc2c(-c3ccnc(Nc4cccc(C(F)(F)F)c4)n3)c(-c3ccccc3)nn2n1,30.1%
16,COc1cc2ncnc(Nc3ccc(C)c(O)c3)c2cc1OC,19.9%

# Biological target: Protein-tyrosine kinase 2-beta (Homo sapiens) (UniProt Q14289);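 also: reported as mean percent inhibition of PYK2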
# Details: at 0.1 µM
# Sequence of Protein-tyrosine kinase 2-beta (Homo sapiens) (Q14289 whole entry, looked up): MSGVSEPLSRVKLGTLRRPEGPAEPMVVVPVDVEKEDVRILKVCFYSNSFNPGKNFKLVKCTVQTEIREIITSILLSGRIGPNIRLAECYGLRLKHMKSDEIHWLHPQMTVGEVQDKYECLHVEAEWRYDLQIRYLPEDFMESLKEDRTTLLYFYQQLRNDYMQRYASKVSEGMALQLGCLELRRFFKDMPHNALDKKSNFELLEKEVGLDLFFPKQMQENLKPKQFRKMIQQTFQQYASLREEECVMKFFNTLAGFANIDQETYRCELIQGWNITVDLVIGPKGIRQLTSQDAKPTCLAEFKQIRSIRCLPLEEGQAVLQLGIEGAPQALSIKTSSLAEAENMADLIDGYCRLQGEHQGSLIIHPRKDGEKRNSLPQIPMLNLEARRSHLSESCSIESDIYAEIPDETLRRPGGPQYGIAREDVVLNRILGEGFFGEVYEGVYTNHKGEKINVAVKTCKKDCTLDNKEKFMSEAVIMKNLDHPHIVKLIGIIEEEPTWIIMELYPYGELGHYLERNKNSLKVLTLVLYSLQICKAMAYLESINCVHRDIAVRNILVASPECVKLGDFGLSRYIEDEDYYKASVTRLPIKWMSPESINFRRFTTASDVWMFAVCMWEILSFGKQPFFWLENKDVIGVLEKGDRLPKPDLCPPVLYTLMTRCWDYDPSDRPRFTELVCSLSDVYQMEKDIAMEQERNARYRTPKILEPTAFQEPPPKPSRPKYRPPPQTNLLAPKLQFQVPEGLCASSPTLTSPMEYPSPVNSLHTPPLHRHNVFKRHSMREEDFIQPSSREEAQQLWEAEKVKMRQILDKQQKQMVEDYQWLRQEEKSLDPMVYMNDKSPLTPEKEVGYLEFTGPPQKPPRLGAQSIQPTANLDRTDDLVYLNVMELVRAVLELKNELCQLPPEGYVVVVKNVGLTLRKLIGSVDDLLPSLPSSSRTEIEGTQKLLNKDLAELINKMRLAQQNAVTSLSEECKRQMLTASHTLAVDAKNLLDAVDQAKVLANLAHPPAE
row,SMILES,inhibition
1,[O-][S+]1CCN(Cc2ccc(-c3ccc4ncnc(Nc5ccc(OCc6ccccc6)c(Cl)c5)c4c3)o2)CC1,6.05%
2,C[C@@H](Oc1cc(-n2cnc3ccc(OC[C@@H](O)CO)cc32)sc1C(N)=O)c1ccccc1Cl,-2.91%
3,OCc1ccc(-c2nc(-c3ccccn3)c(-c3ccc4c(c3)OCO4)[nH]2)cc1,12%
4,NS(=O)(=O)c1ccc(Nc2cc(-c3cccc(O)c3)n[nH]2)cc1,10.7%
5,Nc1ccc(C#Cc2cncnc2Nc2ccc(OCc3cccc(F)c3)c(Cl)c2)cc1,-4.77%
6,Cc1ccc(Nc2ccnc(Nc3cccc(C(N)=O)c3)n2)cc1O,9.71%
7,CCCN1CCCC(c2ccc(Nc3nc(Nc4cc(F)ccc4C(N)=O)c4cc[nH]c4n3)c(OC)c2)C1 (stereo unspecified),96%
8,N#Cc1cccc(Nc2nccc(-c3cnn4ncccc34)n2)c1,21.6%
9,COc1cc(Nc2nccc(-c3cnn4ncccc34)n2)cc(OC)c1,38.9%
10,CS(=O)(=O)CCNCc1nc(-c2ccc3ncnc(Nc4ccc(OCc5cccc(C(F)(F)F)c5)cc4)c3c2)cs1,-1.25%
11,Cc1ccc(O)cc1Nc1ccnc2ccc(S(C)(=O)=O)cc12,15.7%
12,Cc1nc(-c2ccccc2)n2nc(NCCCN3CCOCC3)ncc12,1.99%
13,COc1cccc(-n2ncc3c(N/N=C/c4ccc(S(C)(=O)=O)cc4)ncnc32)c1,3.04%
14,NC(=O)c1sc(-n2cnc3ccccc32)cc1OCc1ccccc1Br,7.34%
15,CS(=O)(=O)Nc1cccc(-c2ccc3c(NC(=O)C4CC4)n[nH]c3c2)c1,2.77%
16,COc1cccc(-n2ncc3c(N/N=C/c4ccc(C)cc4)ncnc32)c1,4.06%
17,NS(=O)(=O)c1cccc(Nc2cc(-c3ccc(F)cc3)n[nH]2)c1,7.64%

row,SMILES,inhibition
1,COC(=O)c1ccc2c(c1)C(=Cc1cc(Br)c(O)c(Br)c1)C(=O)N2,3.82%
2,CCS(=O)(=O)c1ccc(OC)c(Nc2nccc(N(C)c3ccc4c(C)n[nH]c4c3)n2)c1,4%
3,O=S(=O)(CCOCc1ccc(-c2ccc3ncnc(Nc4ccc(OCc5cccc(F)c5)c(Cl)c4)c3c2)o1)c1ccccc1,4.11%
4,Cc1cc(-c2ccccn2)cc(C)c1/C=C/c1cncc(-c2nn[nH]n2)c1,3.75%
5,CN(C)C(=O)O[C@@H]1CN[C@@H](C#Cc2cc3ncnc(Nc4ccc(OCc5cccc(F)c5)c(Cl)c4)c3s2)C1,-3.27%
6,Oc1cccc(-c2nc(-c3ccccc3)[nH]c2-c2ccncc2)c1,7.31%
7,CN1CCN(C(=O)c2ccc(NC(=O)Nc3ccc(N(C)c4ccnc(Nc5ccc(CS(C)(=O)=O)cc5)n4)cc3)cc2)CC1,29.2%
8,COc1cc(/C=N/Nc2ncnc3c2cnn3C(C)C)ccc1O,8.31%
9,FC(F)(F)c1ccc(-c2nn3ncccc3c2-c2ccnc(Nc3ccc4c(c3)OCCO4)n2)cc1,2.83%
10,Nc1nccc(-c2c(-c3ccc(F)cc3)ncn2CCCN2CCOCC2)n1,9.24%
11,Cc1ccc(C(=O)NC2CC2)cc1-c1ccc2[nH]ncc2c1,-4.62%
12,COc1cc2ncn(-c3cc(OCc4ccccc4S(C)(=O)=O)c(C#N)s3)c2cc1OC,12%
13,COc1ccc2ncnc(Nc3ccc(OCc4ccccc4)cc3)c2c1,-1.91%
14,COC(=O)Nc1nc2cc(Oc3ccc(NC(=O)Nc4cccc(Br)c4)cc3)ccc2[nH]1,5.36%
15,Cc1ccc2c(-c3ccnc(Nc4cccc(C(F)(F)F)c4)n3)c(-c3ccccc3)nn2n1,16.5%
16,COc1cc2ncnc(Nc3ccc(C)c(O)c3)c2cc1OC,12.5%
